Laboratory results from PubChem BioAssay (EPA / NIEHS).
Active and inactive are the calls of the source. The calls were made as follows: active = hit-call score of the fitted dose curve at least 0.9, where 1 is the maximum; inactive = score below 0.9.

What was measured:
[1] = molecular target: Transcription factor E2F1 (Homo sapiens) (UniProt Q01094); assay: ATG_E2F_CIS: Attagene CIS-FACTORIAL HepG2 Assay for human E2F Transcription Factor 1 (AID 2282935); settings: HepG2 Attagene cis-reporter, E2F reporter RNA transcripts; actives raise or lower the signal
Procedure, shortened: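 HepG2 cells transiently transfected with multiplexed cis-element reporter units, dosed for 24 h. Reporter mRNA measured by RT-PCR, 6-FAM primer-extension labeling, HpaI digestion and capillary electrophoresis; bidirectional fit versus DMSO baseline.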

[2] = ATG_E_Box_CIS: Attagene CIS-FACTORIAL HepG2 Assay for human Enhancer Box (E-box) (AID 2282936); settings: HepG2 E-box cis-reporter transcription, actives raise or lower the signal
Procedure, shortened: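 HepG2 cells transiently transfected with multiplexed cis-element reporter units sensing endogenous transcription factor activity; 24 h compound exposure. Reporter mRNA measured by RT-PCR, 6-FAM primer extension, HpaI digestion and capillary electrophoresis; bidirectional fit versus DMSO.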

[3] = ATG_EGR_CIS: Attagene CIS-FACTORIAL HepG2 Assay for human Early Growth Response 1 (EGR1) (AID 2282938); settings: HepG2 Attagene CIS-FACTORIAL EGR reporter mRNA; actives raise or lower the signal
Procedure, shortened: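 HepG2 cells transiently transfected with cis-promoter-driven multiplexed reporter transcription units; reporter mRNA measured 24 h after compound dosing by RT-PCR, 6-FAM primer extension, HpaI digestion and capillary electrophoresis. Bidirectional fit versus DMSO baseline.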

[4] = ATG_M_19_CIS: Attagene CIS-FACTORIAL HepG2 Assay for M19 Transcription Factor (Internal Marker) (AID 2282939); settings: HepG2 Attagene CIS-FACTORIAL M19 internal marker reporter; actives raise or lower the signal
Procedure, shortened: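 Chemical-treated HepG2 (24 h) with MRTU constructs; reporter transcripts detected by fluorescent RT-PCR fragment analysis on capillary electrophoresis. Internal background marker, DMSO as baseline.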

[5] = ATG_ERE_CIS: Attagene CIS-FACTORIAL HepG2 Assay for Estrogen Response Element (ERE) (AID 2282940); settings: HepG2 ERE cis-reporter, Attagene RNA transcript; actives raise or lower the signal
Procedure, shortened: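 Human liver cells (HepG2) bearing transiently transfected, promoter-regulated reporter units were exposed 24 h. Reporter mRNA induction was detected by capillary electrophoresis of labelled RT-PCR products and fitted bidirectionally to DMSO.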

[6] = ATG_Ets_CIS: Attagene CIS-FACTORIAL HepG2 Assay for human Erythroblast Transformation Specific (ETS) (AID 2282941); settings: HepG2 ETS cis-reporter transcription, actives raise or lower the signal
Procedure, shortened: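 Human HepG2 hepatoma cells were transiently transfected with promoter-driven reporter constructs and treated for 24 hours. Reporter transcripts were quantified by RT-PCR with fluorescent primer extension; bidirectional curve fitting used DMSO as reference.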

[7] = molecular target: Hepatocyte nuclear factor 3-beta (Homo sapiens) (UniProt Q9Y261); assay: ATG_FoxA2_CIS: Attagene CIS-FACTORIAL HepG2 Assay for human Forkhead box A2 (FOXA2) (AID 2282942); settings: HepG2 cis-reporter transcription factor activity, 24 h; actives raise or lower the signal
Procedure, shortened: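 HepG2 cells transiently transfected with multiple cis-regulated reporter transcription units, dosed for 24 h. Reporter mRNA measured by RT-PCR, 6-FAM labelling, HpaI digestion and capillary electrophoresis; bidirectional fitting against DMSO baseline.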

[8] = ATG_FoxO_CIS: Attagene CIS-FACTORIAL HepG2 Assay for human Forkhead box O (FoxO) (AID 2282943); settings: HepG2 Attagene cis-reporter, FoxO element, mRNA; actives raise or lower the signal
Procedure, shortened: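 HepG2 cells transiently transfected with cis-promoter-driven multiple reporter transcription units; 24 h after chemical dosing, reporter mRNA quantified by RT-PCR, fluorescent primer extension, HpaI digestion and capillary electrophoresis. Bidirectional fitting versus DMSO baseline.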

[9] = ATG_GATA_CIS: Attagene CIS-FACTORIAL HepG2 Assay for human GATA Binding Protein (AID 2282944); settings: HepG2 GATA cis-element reporter, Attagene multiplex mRNA; actives raise or lower the signal
Procedure, shortened: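 Transfected cis-reporter HepG2 cells were treated with chemicals for 24 hours. Total RNA was then converted to cDNA, amplified with reporter-specific primers and analysed by fluorescent capillary electrophoresis, using DMSO-treated wells as baseline.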

[10] = ATG_GLI_CIS: Attagene CIS-FACTORIAL HepG2 Assay for human Zinc Finger Protein GLI1 (AID 2282945); settings: HepG2, Attagene cis-factorial reporter mRNA, GLI element; actives raise or lower the signal
Procedure, shortened: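 HepG2 cells transiently transfected with cis-promoter multiplexed reporter units report endogenous transcription factor activity. After 24 h chemical exposure, reporter mRNA was quantified by RT-PCR, 6-FAM labelling, HpaI digestion and capillary electrophoresis, with bidirectional fitting against DMSO.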

[11] = ATG_ISRE_CIS: Attagene CIS-FACTORIAL HepG2 Assay for human Interferon Regulatory Factor 1 (IRF1) binding to an Interferon-Stimulated Response Element (ISRE) (AID 2282948); settings: HepG2 ISRE cis-reporter (Attagene), mRNA transcription readout; actives raise or lower the signal
Procedure, shortened: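 Cell-based cis-reporter assay; HepG2; 24 h exposure; reporter mRNA by RT-PCR plus capillary electrophoresis fluorescence; activity in either direction scored relative to DMSO.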

[12] = ATG_M_32_CIS: Attagene CIS-FACTORIAL HepG2 Assay for M32 Transcription Factor (Internal Marker) (AID 2282949); settings: HepG2 Attagene cis-factorial M32 reporter, mRNA; actives raise or lower the signal;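 also: background control marker of the multiplexed CIS panel rather than a real target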
Procedure, shortened: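 Following 24 h chemical exposure of HepG2 cells transiently expressing cis-promoter reporter constructs, reporter transcript levels were determined by RT-PCR with fluorescent labelling and capillary electrophoresis, then fitted bidirectionally against DMSO.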

[13] = ATG_M_06_CIS: Attagene CIS-FACTORIAL HepG2 Assay for M06 Transcription Factor (Internal Marker) (AID 2282950); settings: HepG2 Attagene CIS-FACTORIAL M06 internal marker reporter; actives raise or lower the signal
Procedure, shortened: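 Cells (HepG2, transiently carrying cis-driven reporter units) receive chemical for 24 h before RNA isolation. Reporter cDNA is PCR-amplified, FAM-labelled by primer extension, HpaI-digested and sized on a capillary analyser.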

[14] = molecular target: Hepatocyte nuclear factor 6 (Homo sapiens) (UniProt Q9UBC0); assay: ATG_HNF6_CIS: Attagene CIS-FACTORIAL HepG2 Assay for human Hepatocyte Nuclear Factor 6 (HNF6) (AID 2282952); settings: HepG2 Attagene cis-factorial HNF6 reporter transcription; actives raise or lower the signal
Procedure, shortened: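 Cells are HepG2 carrying transiently transfected cis-promoter reporter units. Treatment lasts 24 h, after which reporter transcripts are reverse-transcribed, amplified, FAM-labelled and sized by capillary electrophoresis. DMSO serves as baseline.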

[15] = molecular target: Heat shock factor protein 1 (Homo sapiens) (UniProt Q00613); assay: ATG_HSE_CIS: Attagene CIS-FACTORIAL HepG2 Assay for human Heat Shock Transcription Factor 1 (HSE) (AID 2282953); settings: HepG2 HSE cis-reporter, Attagene RNA transcription; actives raise or lower the signal
Procedure, shortened: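 Liver-derived HepG2 cells carry transiently introduced multiple reporter units governed by cis promoters. Reporter RNA measured 24 h post-dose through reverse transcription, PCR amplification, fluorescent labelling and capillary electrophoresis, normalised to DMSO.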

[16] = ATG_MRE_CIS: Attagene CIS-FACTORIAL HepG2 Assay for human Metal Responsive Element (MRE) (AID 2282954); settings: HepG2 MRE cis-reporter transcription, Attagene multiplex; actives raise or lower the signal
Procedure, shortened: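 HepG2 cells transiently transfected with multiple cis-element reporter units measure endogenous MTF1-driven transcription. After 24 h compound exposure, reporter mRNA is quantified by RT-PCR with 6-FAM labelling, HpaI digestion and capillary electrophoresis; bidirectional fits versus DMSO.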

[17] = ATG_GRE_CIS: Attagene CIS-FACTORIAL HepG2 Assay for human Glucocorticoid Response Elements (GRE) (AID 2282947); settings: HepG2 GRE cis-reporter, Attagene multiplex mRNA; actives raise or lower the signal
Procedure, shortened: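 HepG2 cells transiently transfected with multiple cis-promoter reporter units measure endogenous TF activity; 24 h compound exposure. Reporter mRNA quantified by RT-PCR, FAM labelling, HpaI digestion and capillary electrophoresis; bidirectional fit vs DMSO baseline.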

[18] = molecular target: Hypoxia-inducible factor 1-alpha (Homo sapiens) (UniProt Q16665); assay: ATG_HIF1a_CIS: Attagene CIS-FACTORIAL HepG2 Assay for human Hypoxia Inducible Factor 1 (HIF1A) (AID 2282951); settings: HepG2 Attagene cis-factorial HIF1a reporter transcription; actives raise or lower the signal
Procedure, shortened: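 HepG2 cells transiently transfected with multiplexed cis-promoter reporter units; reporter mRNA read 24 h after dosing by RT-PCR, 6-FAM primer-extension labelling, HpaI digestion and capillary electrophoresis. Bidirectional fit versus DMSO baseline.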

[19] = ATG_M_61_CIS: Attagene CIS-FACTORIAL HepG2 Assay for M61 Transcription Factor (Internal Marker) (AID 2282937); settings: HepG2 Attagene CIS-FACTORIAL M61 internal marker reporter; actives raise or lower the signal
Procedure, shortened: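 HepG2 cells transiently transfected with cis-element-driven multiple reporter transcription units, dosed for 24 h. Reporter mRNA measured by RT-PCR, 6-FAM primer-extension labelling, HpaI digestion and capillary electrophoresis; bidirectional fit versus DMSO baseline.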

Heat shock factor protein 1 (Homo sapiens), sequence (Q00613 whole entry, looked up): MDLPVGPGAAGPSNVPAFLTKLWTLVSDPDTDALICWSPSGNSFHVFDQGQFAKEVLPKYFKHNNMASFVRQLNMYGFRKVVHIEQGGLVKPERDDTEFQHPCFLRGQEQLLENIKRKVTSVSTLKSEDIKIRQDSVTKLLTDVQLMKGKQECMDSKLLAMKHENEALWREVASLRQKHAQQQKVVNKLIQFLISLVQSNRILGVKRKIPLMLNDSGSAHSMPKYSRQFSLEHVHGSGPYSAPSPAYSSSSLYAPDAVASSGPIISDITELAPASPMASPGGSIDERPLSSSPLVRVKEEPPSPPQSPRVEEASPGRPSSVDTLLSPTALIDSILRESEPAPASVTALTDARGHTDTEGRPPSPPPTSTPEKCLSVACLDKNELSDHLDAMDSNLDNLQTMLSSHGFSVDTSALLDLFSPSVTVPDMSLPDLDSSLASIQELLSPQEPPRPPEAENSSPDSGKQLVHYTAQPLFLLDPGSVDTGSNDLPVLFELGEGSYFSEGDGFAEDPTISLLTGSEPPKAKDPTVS
Transcription factor E2F1 (Homo sapiens), sequence (Q01094 whole entry, looked up): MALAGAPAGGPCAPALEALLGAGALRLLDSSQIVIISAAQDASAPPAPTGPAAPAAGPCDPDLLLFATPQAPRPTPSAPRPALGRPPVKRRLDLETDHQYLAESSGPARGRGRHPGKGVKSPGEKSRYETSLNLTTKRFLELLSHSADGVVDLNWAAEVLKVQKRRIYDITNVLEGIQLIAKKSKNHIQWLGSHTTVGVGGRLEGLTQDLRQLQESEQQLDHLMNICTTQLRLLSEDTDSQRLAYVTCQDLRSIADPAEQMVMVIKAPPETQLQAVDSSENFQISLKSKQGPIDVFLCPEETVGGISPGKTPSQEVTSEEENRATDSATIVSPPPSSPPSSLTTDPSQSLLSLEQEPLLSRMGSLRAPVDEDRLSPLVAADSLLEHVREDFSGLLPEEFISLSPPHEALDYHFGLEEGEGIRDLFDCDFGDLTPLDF
Hepatocyte nuclear factor 3-beta (Homo sapiens), sequence (Q9Y261 whole entry, looked up): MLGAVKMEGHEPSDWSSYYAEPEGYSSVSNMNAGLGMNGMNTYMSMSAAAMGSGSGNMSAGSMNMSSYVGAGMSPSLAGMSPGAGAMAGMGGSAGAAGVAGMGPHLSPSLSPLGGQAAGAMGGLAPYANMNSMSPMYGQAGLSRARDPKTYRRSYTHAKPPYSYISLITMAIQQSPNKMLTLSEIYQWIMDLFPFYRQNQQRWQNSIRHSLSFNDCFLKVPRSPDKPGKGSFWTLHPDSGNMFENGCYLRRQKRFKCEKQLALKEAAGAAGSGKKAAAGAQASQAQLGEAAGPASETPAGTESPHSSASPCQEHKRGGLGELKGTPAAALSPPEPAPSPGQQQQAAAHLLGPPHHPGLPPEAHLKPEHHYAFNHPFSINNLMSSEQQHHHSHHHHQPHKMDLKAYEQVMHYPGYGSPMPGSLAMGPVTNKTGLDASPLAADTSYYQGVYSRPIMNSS
Hepatocyte nuclear factor 6 (Homo sapiens), sequence (Q9UBC0 whole entry, looked up): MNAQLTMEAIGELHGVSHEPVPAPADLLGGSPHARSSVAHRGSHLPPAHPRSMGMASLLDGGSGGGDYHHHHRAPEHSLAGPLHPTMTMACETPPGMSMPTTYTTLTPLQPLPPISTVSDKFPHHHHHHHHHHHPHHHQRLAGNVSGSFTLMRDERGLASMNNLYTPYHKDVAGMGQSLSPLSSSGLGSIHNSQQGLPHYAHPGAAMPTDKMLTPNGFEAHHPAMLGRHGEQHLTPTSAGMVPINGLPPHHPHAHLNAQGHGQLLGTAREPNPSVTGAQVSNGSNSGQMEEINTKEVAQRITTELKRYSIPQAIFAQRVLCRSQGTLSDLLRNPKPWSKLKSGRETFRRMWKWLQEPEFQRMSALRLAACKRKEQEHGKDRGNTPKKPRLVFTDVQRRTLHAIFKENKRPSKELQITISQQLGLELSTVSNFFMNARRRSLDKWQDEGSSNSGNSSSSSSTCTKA
Hypoxia-inducible factor 1-alpha (Homo sapiens), sequence (Q16665 whole entry, looked up): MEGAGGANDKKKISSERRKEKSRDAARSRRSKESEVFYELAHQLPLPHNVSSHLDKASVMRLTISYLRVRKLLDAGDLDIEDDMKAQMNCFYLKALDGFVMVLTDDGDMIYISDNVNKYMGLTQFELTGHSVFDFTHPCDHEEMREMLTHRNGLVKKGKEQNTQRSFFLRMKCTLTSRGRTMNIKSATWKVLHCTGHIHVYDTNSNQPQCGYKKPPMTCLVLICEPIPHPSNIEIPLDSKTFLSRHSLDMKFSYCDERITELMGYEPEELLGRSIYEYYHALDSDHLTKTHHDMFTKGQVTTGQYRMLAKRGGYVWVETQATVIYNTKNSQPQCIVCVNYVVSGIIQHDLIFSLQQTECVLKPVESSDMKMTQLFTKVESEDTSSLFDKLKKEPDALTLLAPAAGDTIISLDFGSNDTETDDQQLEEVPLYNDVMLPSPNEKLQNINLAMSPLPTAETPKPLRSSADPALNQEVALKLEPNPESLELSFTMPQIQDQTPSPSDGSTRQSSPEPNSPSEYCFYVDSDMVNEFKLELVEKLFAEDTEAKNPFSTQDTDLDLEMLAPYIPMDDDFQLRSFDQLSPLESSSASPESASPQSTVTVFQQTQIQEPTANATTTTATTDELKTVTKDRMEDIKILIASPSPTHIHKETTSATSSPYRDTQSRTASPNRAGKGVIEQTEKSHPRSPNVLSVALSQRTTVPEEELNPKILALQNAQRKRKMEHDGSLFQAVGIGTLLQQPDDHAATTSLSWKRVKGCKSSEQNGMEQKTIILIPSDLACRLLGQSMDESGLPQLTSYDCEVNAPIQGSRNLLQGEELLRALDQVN

SMILES	outcome [1]	outcome [2]	outcome [3]	outcome [4]	outcome [5]	outcome [6]	outcome [7]	outcome [8]	outcome [9]	outcome [10]	outcome [11]	outcome [12]	outcome [13]	outcome [14]	outcome [15]	outcome [16]	outcome [17]	outcome [18]	outcome [19]	AC50 [5]
NNC(=O)OCc1ccccc1	inactive	inactive	inactive	inactive	inactive	inactive	inactive	inactive	inactive	inactive	inactive	inactive	inactive	inactive	inactive	inactive				
CC(C)(CO)CO	inactive	inactive	inactive	inactive	inactive		inactive	inactive	inactive	inactive	inactive	inactive	inactive		inactive	inactive	inactive	inactive		
O=C(C=Cc1ccccc1)OCCCc1ccccc1	inactive		inactive	inactive		inactive	inactive	inactive	inactive	inactive	inactive	inactive	inactive	inactive	inactive	inactive	inactive	inactive		
CC/C=C\CCOC(=O)C(C)C	inactive		inactive	inactive	inactive	inactive	inactive	inactive	inactive	inactive	inactive	inactive	inactive	inactive	inactive		inactive	inactive	inactive	
Cc1cccc(C)c1	inactive		inactive	inactive		inactive	inactive	inactive	inactive	inactive	inactive	inactive	inactive	inactive		inactive	inactive	inactive	inactive	
C1=COCCC1	inactive		inactive	inactive	inactive	inactive	inactive	inactive	inactive	inactive	inactive	inactive	inactive	inactive	inactive		inactive	inactive	inactive	
C=CCCCCCCCCC(=O)OCC	inactive		inactive	inactive	inactive	inactive	inactive	inactive	inactive	inactive	inactive	inactive	inactive	inactive	inactive	inactive		inactive	inactive	
CCCCCCOC(C)=O	inactive		inactive	inactive	inactive	inactive	inactive	inactive	inactive	inactive	inactive			inactive		inactive	inactive	inactive	inactive	
CCOc1ccc(NC(C)=O)cc1	inactive		inactive	inactive	inactive	inactive	inactive	inactive	inactive	inactive	inactive	inactive		inactive	inactive	inactive	inactive		inactive	
CCCC(O)C(CC)CO (configuration not stated)	inactive		inactive	inactive	inactive	inactive	inactive	inactive	inactive	inactive	inactive	inactive	inactive	inactive	inactive	inactive		inactive		
C[N+](C)(C)CCO	inactive		inactive	inactive	inactive	inactive		inactive	inactive	inactive	inactive	inactive	inactive	inactive		inactive			inactive	
[O-]/[N+](=N\O)c1ccccc1	inactive		inactive	inactive		inactive	inactive	inactive	inactive	inactive	inactive	inactive	inactive		inactive	inactive		inactive	inactive	27.7 µM (active)
